Compounds without any hit were thinned out: in the full panel of roughly 83,000, 20% have a hit.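 Cell lines were cultured in 96-well plates, exposed to a single compound concentration, and assessed for percent growth 48 hours later.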 Values without a mark were called inactive. Activity calls are given as the source filed them. The calls were made as follows: active = growth percent below 10; inactive = the rest.

The results in this text go back to PubChem BioAssay (NCI).

Test in all cases: NCI-60 one-dose screen, 48 h (100 = growth as untreated, 0 = no growth, -100 = all killed)
Common to all, as to conditions: 10 µM

The test system of test [1] is NCI-H23 lung.
The test system of test [2] is NCI-H226 lung.
Test [3] concerns NCI-H322M lung.
Test [4] deals with HOP-62 NSCLC.
Test [5] has as its system NCI-H460 lung.
In test [6] the test system is HOP-92 NSCLC.
Test [7] deals with NCI-H522 lung.
In test [8] the test system is A549/ATCC NSCLC.
Test [9] has as its system 786-0 renal.
Test [10] relates to COLO 205 colon.
Test [11] deals with DU-145 prostate.
The subject of test [12] is MALME-3M melanoma.
Test [13] deals with MDA-MB-231 breast.
The subject of test [14] is RXF 393 renal.
Test [15] relates to SF-268 CNS.
The subject of test [16] is SF-295 CNS.
Test [17] has as its system SF-539 CNS.
Test [18] deals with UACC-257 melanoma.
Test [19] deals with M14 melanoma.
The test system of test [20] is K-562 leukemia.

As for `CC1(C)CC[C@]2(C(=O)NCCCNCCCCNCCCN)CC[C@]3(C)C(=CC[C@@H]4[C@@]5(C)Cc6c([nH]c7ccccc67)C(C)(C)[C@@H]5CC[C@]43C)[C@H]2C1`, the growth in test [1] was 83.7%; in test [2], 71.8%; in test [3] it was 101%; in [4], 85%; in test [5], 96.5%; in test [6], 60.5%. The growth in test [7] was 79.6%; in test [8] it was 86.5%; in test [9] it was 89.1%; in [10] it was 115%; in test [11] it was 96.3%; in [12] it was 85.3%. The growth in test [13] was -7.91% (active); in test [14], 78.1%; in test [15], 113%; in test [16], 98.5%; in [17], 90.7%; in [18], 95.9%. In addition, in test [19], the growth is 59.7%.

Take `Cc1ccc(/C=C(\C#N)n2nnc3c(F)cccc32)cc1`: the growth in test [1] was 14.7%; in [2], 16.8%; in test [3] it was 10.1%; in test [4], 17.8%; in test [5], 3.45% (active); in [6] it was -4.81% (active). The growth is 1.65% (active) in test [7]; -3% (active) in test [8]; 38.5% in test [9]; -70.6% (active) in test [10]; 13.9% in test [11]; 34.7% in test [12]. The growth in [13] was -18.1% (active); in test [14], -4.78% (active); in test [15] it was 24.3%; in [16] it was 16%; in [17], -27.9% (active); in test [18], 38.6%. Also, the growth in test [19] was 36.6%.

Turning to `CN1CCN(c2ccc(C(=O)/C=C/c3cc(Br)ccc3F)cc2)CC1`, the growth was 49.4% in test [1]; 61.6% in [2]; 93.3% in test [3]; 77.1% in test [4]; 67.2% in [5]; 31.6% in [6]. Further, the growth was 66.4% in test [7]; 28.5% in test [8]; 27.1% in test [9]; 44.8% in [11]; -35.5% (active) in test [20]; 78.9% in test [12]. Also, the growth is 26.9% in test [13]; 38.8% in test [14]; 88.6% in test [15]; 60.7% in test [16]; 2.31% (active) in [17]; 73.8% in test [18]. For the same compound, the growth in test [19] was 52.1%.

In the case of `CCCS(=O)(=O)c1oc(-c2ccc(F)cc2)nc1S(=O)(=O)c1ccc(F)cc1`, the growth in test [1] is -42.1% (active); in test [2], 64.7%; in test [3], 89.8%; in test [4], 84%; in [5], 61.7%; in test [6], -80.6% (active). The growth in test [7] is -92.9% (active); in [8], 82.5%; in [9], -52.2% (active); in test [10], -92.1% (active); in test [11] it was -85.8% (active); in [12], -98.8% (active). Besides, the growth in test [13] is -91.9% (active); in test [14], -97.5% (active); in [15], 52.2%; in test [16] it was 78.2%; in test [17], -94.2% (active); in test [18] it was -30.9% (active). Also, the growth in test [19] was -37.5% (active).

Turning to `O=C(/C=C/Nc1ccc(F)cc1F)c1ccc2c(c1)Nc1ccccc1S2`, the growth in test [1] is 70.3%; in [2], 53.2%; in [3], 89.3%; in test [4], 78.5%; in [5], 55.4%; in [6], 85.5%. The growth in test [7] was 75%; in [8], 81%; in test [9], 88.1%; in test [11] it was 89.4%; in test [20], 28.6%; in test [12] it was 66.1%. Besides, the growth in test [13] was 77.5%; in [15], 82.2%; in test [16] it was 65.3%; in test [17], 62.4%; in test [18], 88.2%; in [19] it was 66.4%.

For the compound `CCN1CCN(c2ccc(NC(=O)Nc3ccc4c(c3F)CCN4c3ccnc(C(=O)NC)c3)cc2C(F)(F)F)CC1`, the growth in test [1] was -79.4% (active); in [2], 95%; in [3], 90.5%; in test [4], -49.3% (active); in test [5], -87.6% (active); in test [6], 82.3%. Besides, the growth in test [7] is 110%; in [8] it was -81.4% (active); in test [9], -95.9% (active); in [10], 120%; in test [11], -91.2% (active); in test [12] it was -94.3% (active). In addition, the growth is -88.9% (active) in test [13]; -93% (active) in test [14]; -64.2% (active) in test [15]; -74.1% (active) in [16]; -100% (active) in test [17]; 99.3% in test [18]. Besides, the growth in test [19] was -92.6% (active).

On to `COc1ccc2nc(Nc3cccc(NC(=O)c4ccc(CN5CCN(C)CC5)c(C(F)(F)F)c4)c3)ccc2c1`, for which the growth in test [1] is -94.9% (active); in [2] it was -46.9% (active); in [3], -64% (active); in [4], -77.6% (active); in [5] it was -84.5% (active); in [6], -57% (active). In addition, the growth is -85.7% (active) in [7]; -54.7% (active) in [8]; -55.3% (active) in test [9]; -32.8% (active) in [11]; -70.8% (active) in test [20]; -91.8% (active) in [12]. The growth in test [13] is -82.7% (active); in [14] it was -75.7% (active); in [15] it was -55.2% (active); in test [16] it was -97.7% (active); in test [17] it was -99.8% (active); in test [18] it was -83.9% (active). Further, the growth in [19] is -50.1% (active).

`COc1ccc2[nH]c(=O)c(CSc3ccc(Nc4nccc(-c5ccc(Cl)cc5)n4)cc3)cc2c1`: the growth in test [1] was 83.9%; in [2] it was 38.8%; in test [3] it was 95.7%; in test [4], 104%; in [5] it was 112%; in [6], 93.2%. Further, the growth in test [7] is 86.7%; in [8], 98.1%; in test [9] it was 109%; in test [11] it was 111%; in test [20] it was 81.9%; in test [12], 113%. The growth is 90.1% in [13]; 99.9% in test [15]; 102% in test [16]; -41% (active) in test [17]; 120% in [18]; 109% in test [19].
